Measured values: PubChem BioAssay (NCATS)
Results filed as inconclusive are left out. A call without a number means that no potency is given here. Active and inactive are the calls of the source. Calls come from the whole dose curve; as a rule, active = well fitted cell-killing curve with a large enough effect; inconclusive = small, poorly fitted or top-dose-only effect; inactive = flat fitted curve, though single readings scatter.

Experiment: Cell Viability - LYMP2-014 (AID 983); note: nearly all actives have a fitted effect of over 50% in size
Conditions: LYMP2-014 lymphoblastoid cells, viability qHTS; series mostly up to 92.2 µM
Excerpt: NIH Chemical Genomics Center [NCGC]
NIH Molecular Libraries Screening Centers Network [MLSCN]
National Institutes of Environmental Health Sciences [NIEHS]
National Toxicology Program [NTP]
We have developed a 1536-well cell-based assay for quantitative high throughput screening (qHTS) against a number of cell lines to determine in vitro cytotoxicity of small molecules. This particular assay uses a human lymphoblastoid cell line (LYMP2-014) purchased from Coriell Institute for Medical Research.
NCGC Assay Protocol Summary:
The CellTiter-Glo luminescent cell viability assay (Promega) is a homogeneous method to measure the number of viable cells in culture. The end point readout of this assay is based on quantitation of intracellular ATP, an indicator of metabolic activity, using the luciferase reaction. Luciferase catalyzes the oxidation of beetle Luciferin to oxyluciferin and light in the presence of ATP. The luminescent signal is proportional to amount of ATP present.
Using the CellTiter-Glo luminescent cell viability assay, the amount of cellular ATP was measured in the lymphoblastoid cell line with complete culture medium following compound treatment for 24 hours. The assay was performed in opaque white Kalypsys 1536-well plates. In the screen, tetraoctylammonium bromide was used as positive control. Library compounds were measured for their ability to cause acute toxicity in the cell line, as reflected by a decrease in intracellular ATP levels, in a concentration-dependent manner. […] AC50 values were determined from concentration-response data modeled with the standard Hill equation.
qHTS protocol for CellTiter Glo lymphoblastoid cellular assay
[Step] [Parameter] [Value] [Description]
1. Reagent; 5 uL; 2500 lymphoblastoid cells/well
2. Time; 5 hr; 37 C incubation
4. Controls; 23 nL; Tetraoctylammonium bromide 6.4pM to 92 uM
5. Time; 24 hr; 37 C incubation
6. Reagent; 5 uL; CellTiter Glo reagent
7. Time; 30 min; Room Temperature
8. Detection; Luminescence; Viewlux plate reader
Keywords: cell viability, cytotoxicity, lymphoblastoid cell line, luminescence, NTPHTS, NTPHTS_NCGC, NIEHS, DSSTox, MLSMR, MLSCN, NIH Roadmap, qHTS, NCGC
Potency is the fitted concentration of half-maximal effect.

**Q.** With `Nc1ccc([N+](=O)[O-])cc1O` as the compound, how does the Potency read?
**A.** The Potency was “inactive”.

**Q.** With `CCCOC(=O)c1ccc(O)cc1` as the compound, how does the Potency read?
**A.** Its Potency is “inactive”.

**Q.** Which Potency does the source give for `c1ccc2sc(SSc3nc4ccccc4s3)nc2c1` here?
**A.** Its Potency is “inactive”.

**Q.** For `CN1CCC[C@H]1c1cccnc1`, which Potency is on record?
**A.** Its Potency is “inactive”.

**Q.** With `CN(C)c1ccc(C(=C2C=CC(=[N+](C)C)C=C2)c2ccccc2)cc1` as the compound, how does the Potency read?
**A.** Its Potency is 0.251 µM (active).

**Q.** With `CC(C)NCC(O)COc1cccc2ccccc12` (stereo unspecified) as the compound, how does the Potency read?
**A.** The Potency was “inactive”.

**Q.** Which Potency does the source give for `S=c1[nH]c2ccccc2s1` here?
**A.** The Potency was “inactive”.

**Q.** Which Potency does the source give for `CN(C)CCC(c1ccc(Cl)cc1)c1ccccn1` (stereo unspecified) here?
**A.** The Potency was “inactive”.

**Q.** With `COc1cc(CNC(=O)CCCC/C=C/C(C)C)ccc1O` as the compound, how does the Potency read?
**A.** Its Potency is “inactive”.

**Q.** With `O=C(O)/C=C\C(=O)O` as the compound, how does the Potency read?
**A.** Its Potency is “inactive”.

**Q.** Which Potency does the source give for `O=c1cc(-c2ccccc2)oc2ccccc12` here?
**A.** The Potency was “inactive”.

**Q.** With `CCCCCCCCCCCCCCCCCC(=O)O` as the compound, how does the Potency read?
**A.** The Potency was “inactive”.

**Q.** Which Potency does the source give for `O=C(O)c1cc(O)c(O)c(O)c1` here?
**A.** The Potency was “inactive”.

**Q.** Which Potency does the source give for `C#C[C@]1(O)CC[C@H]2[C@@H]3CCc4cc(O)ccc4[C@H]3CC[C@@]21C` here?
**A.** The Potency was “inactive”.

**Q.** Which Potency does the source give for `CC1(C)S[C@@H]2[C@H](NC(=O)[C@H](N)c3ccccc3)C(=O)N2[C@H]1C(=O)O` here?
**A.** Its Potency is “inactive”.

**Q.** Which Potency does the source give for `N=C1N=C(N)c2cc3ccccc3cc21` here?
**A.** The Potency was 39.8 µM (active).

**Q.** With `NCCO` as the compound, how does the Potency read?
**A.** The Potency was “inactive”.

**Q.** With `Nc1ccc(O)c([N+](=O)[O-])c1` as the compound, how does the Potency read?
**A.** Its Potency is “inactive”.

**Q.** With `CN(C)c1ccc(N=NS(=O)(=O)O)cc1` as the compound, how does the Potency read?
**A.** Its Potency is “inactive”.

**Q.** For `Nc1nc2ccc([N+](=O)[O-])cc2s1`, which Potency is on record?
**A.** Its Potency is “inactive”.

**Q.** For `Nc1ccc(O)c(C(=O)O)c1`, which Potency is on record?
**A.** Its Potency is “inactive”.
